Compound activity (PubChem BioAssay)
D2 antagonist = D2 dopamine receptor (human) antagonism. inhibition, % at 10 µM. HEK293 TREx D2 cells, calcium flux, dopamine EC80. AID 485344. 340,000 tested, 2% active; in the data active = inhibition above about 30%; inactive = below that, where a call was filed; also: 0% is about no effect
Target sequence (P14416 whole entry, looked up): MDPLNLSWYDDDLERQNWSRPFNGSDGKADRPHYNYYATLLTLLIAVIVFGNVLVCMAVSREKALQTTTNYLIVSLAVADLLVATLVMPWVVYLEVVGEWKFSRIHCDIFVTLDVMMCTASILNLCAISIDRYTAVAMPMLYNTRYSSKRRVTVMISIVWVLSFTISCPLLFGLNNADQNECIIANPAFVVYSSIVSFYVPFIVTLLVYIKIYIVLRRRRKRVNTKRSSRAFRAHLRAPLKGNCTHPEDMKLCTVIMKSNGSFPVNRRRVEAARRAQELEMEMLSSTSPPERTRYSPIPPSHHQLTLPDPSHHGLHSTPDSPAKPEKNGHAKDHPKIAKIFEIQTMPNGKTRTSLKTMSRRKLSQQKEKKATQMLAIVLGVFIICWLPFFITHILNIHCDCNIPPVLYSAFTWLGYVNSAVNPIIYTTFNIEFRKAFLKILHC
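Inhibition of EC80 dopamine-driven calcium flux, recorded kinetically, defines activity here; cells are a tetracycline-induced HEK293 T-REx line expressing force-coupled D2.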
D2 PAM-1 = positive allosteric modulators of human D2 dopamine receptor | potentiation, % at 10 µM | AID 485347 | 340,000 tested, 0.34% active | HEK293 T-REx D2, calcium flux, EC20 dopamine potentiation | P14416;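 active = potentiation over 3 SD above the plate norm, cut at about 30% in these data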; also: 0% is about no effect
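Potentiation of an EC20 dopamine calcium response measured kinetically over 180 s, after a preceding 180 s compound-only read flagging agonists. Cells: inducible Hek293 Trex D2 line, 4000/well, cultured overnight at 30 C before dye loading.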
D2 ag-1 = activates the human D2 dopamine receptor. DiscoveRx PathHunter D2 beta-arrestin, luminescence, 90 min; 100% = 57 uM dopamine signal. 360,000 tested, 0.084% active. activation, % (test concentration not listed). P14416; in the data active = activation above about 40%
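Agonist mode: compounds alone added to overnight-plated D2 PathHunter cells for 90 min at 37 C, with 57 uM final dopamine (EC100) defining full response. Beta-arrestin recruitment detected by chemiluminescent reagent, read after 1 h at ambient temperature.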
D2 PAM-2 = positive allosteric modulators of human D2 dopamine receptor | P14416 | DiscoveRx D2 beta-arrestin cells, luminescence, 90 min; 100% = 57 uM dopamine signal | potentiation, % (no concentration beside the values) | 360,000 tested, 0.23% active; in the data active = potentiation above about 50%
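D2 cells co-treated with compound plus 50 nM dopamine (EC20) for 90 min at 37 deg C to detect potentiation. Beta-arrestin recruitment was read as enzyme-fragment luminescence after 1 h at ambient temperature. Full response was set by 57 uM dopamine.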
D2 ag-2 = agonists of human D2 dopamine receptor | activation, % at 2 µM | P14416 | HEK293 T-REx D2 cells, calcium flux agonist mode | 340,000 tested, 0.53% active;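 active = activation over 3 SD above normal in the single-dose calcium agonist read, cut at about 30% in these data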; also: 0% is about no effect
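Agonism scored from kinetic calcium signal (1 read/sec, 180 s) following compound pin transfer, after a 10 s baseline. Cells: HEK293 Trex line expressing inducible D2 receptor coupled to calcium, dye-loaded after overnight culture at 30 C.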
* hit, by the source's call. A selection: hits, their analogues and other compounds. The true share with any hit is near 2.4%.

Results for CCC(=O)N1CCCc2cc(S(=O)(=O)N3CCN(c4ncccn4)CC3)ccc21 ?
D2 antagonist: 31.3*; D2 PAM-1: 3.8; D2 ag-1: 10.0; D2 PAM-2: -5.4; D2 ag-2: 0.4

How did O=C(NCC1CCCO1)c1cc2c([nH]c3ccccc32)c(-c2cccc(Br)c2)n1 (stereo not given) do in these assays?
D2 antagonist: 33.8*; D2 PAM-1: -18.8; D2 ag-1: 6.4; D2 PAM-2: -64.5; D2 ag-2: -0.8

How did Cc1ccc(NC(=O)CCCn2c(=O)c3cccn3c3cccnc32)c(Cl)c1 do in these assays?
D2 PAM-1: 1.4; D2 ag-2: -0.4

Results for N#Cc1ccc(CSc2nnc(NC(=O)C3CC(=O)N(c4ccc5c(c4)OCCO5)C3)s2)cc1 (stereo not given) ?
D2 antagonist: -7.2; D2 PAM-1: -1.1; D2 ag-1: -3.9; D2 PAM-2: -0.1; D2 ag-2: -0.1

Results for O=C(NCc1ccccc1CN1CCCC1)c1cccc(S(=O)(=O)N2CCOCC2)c1 ?
D2 antagonist: 49.4*; D2 PAM-1: -14.3; D2 ag-1: -3.0; D2 PAM-2: -35.1; D2 ag-2: 0.3

Results for COc1cc2nc(NC(=O)c3ccc(S(=O)(=O)N4CCCC4)cc3)sc2cc1OC ?
D2 PAM-1: 14.1; D2 ag-2: -1.2

Results for COc1cc2c(cc1NC(=O)CSc1nnc(Cc3cccs3)n1C)oc1ccccc12 ?
D2 antagonist: 13.6; D2 PAM-1: -0.5; D2 ag-1: -2.4; D2 PAM-2: -17.6; D2 ag-2: -0.3

Results for COc1ccc(C(CNC(=O)c2cc3ccccc3o2)N2CCCC2)cc1 (stereo not given) ?
D2 antagonist: 79.4*; D2 PAM-1: -28.9; D2 ag-1: -0.7; D2 PAM-2: -4.9; D2 ag-2: 0.7

Results for OC(CNCc1ccccc1)Cn1ccc2ccccc21 (stereo not given) ?
D2 antagonist: -4.7; D2 PAM-1: -11.0; D2 ag-1: -5.1; D2 PAM-2: -8.2; D2 ag-2: 0.4

How did Cn1c(=O)cc(OCCCC(=O)NCCN2CCN(c3ccccc3F)CC2)c2ccccc21 do in these assays?
D2 antagonist: 35.6*; D2 PAM-1: -24.9; D2 ag-1: -2.4; D2 PAM-2: -9.1; D2 ag-2: 32.5*

Results for C=CCNCCCOc1ccc(C(C)(C)c2ccccc2)cc1 ?
D2 antagonist: -5.9; D2 PAM-1: 7.7; D2 ag-1: -5.5; D2 PAM-2: -32.7; D2 ag-2: -0.1

How did CCc1ccccc1OCCCCN1CCCCC1 do in these assays?
D2 antagonist: 89.4*; D2 PAM-1: -26.8; D2 ag-1: 1.6; D2 PAM-2: -15.7; D2 ag-2: 0.0

What do the screens show for `COc1cc(C)nc(N2CCCC(C(=O)Nc3cc(Cl)ccc3OC)C2)n1` (stereo not given)?
D2 antagonist: 6.9; D2 PAM-1: 80.6*; D2 ag-1: 0.7; D2 PAM-2: -1.2; D2 ag-2: 1.3

Results for Cc1ccc2ncc(C(=O)Nc3ccc(F)cc3F)c(=O)n2c1 ?
D2 PAM-1: 17.8; D2 ag-2: 0.3

How did Cc1nn(-c2ccccc2)c(C)c1C(=O)OCC(=O)N(C)C1CCS(=O)(=O)C1 (stereo not given) do in these assays?
D2 antagonist: 38.2*; D2 PAM-1: 0.1; D2 ag-1: -0.5; D2 PAM-2: -1.5; D2 ag-2: 1.3

What do the screens show for `Cc1ccc(CSc2nc3c(c(=O)[nH]2)C(c2cccc(F)c2F)CC(=O)N3)cc1` (stereo not given)?
D2 PAM-1: -8.7; D2 ag-2: -1.9

What do the screens show for `CCC(=O)N1CCc2cc(S(=O)(=O)CCC(=O)NCCc3ccccc3)ccc21`?
D2 antagonist: 1.3; D2 PAM-1: 4.7; D2 ag-1: -1.5; D2 PAM-2: -13.7; D2 ag-2: -1.9

Results for O=C(O)CCCCCCCCc1cn(Cc2ccc(C(=O)c3ccccc3)cc2)nn1 ?
D2 antagonist: 41.6*; D2 PAM-1: 3.3; D2 ag-1: 0.8; D2 PAM-2: 3.4; D2 ag-2: -0.2

How did COc1ccc2nc(SC)c(C#N)cc2c1 do in these assays?
D2 antagonist: 55.0*; D2 PAM-1: -4.6; D2 ag-1: -0.1; D2 PAM-2: 4.5; D2 ag-2: -1.2

How did O=C(CN1CCN(c2ccccn2)CC1)Nc1cccc(C(F)(F)F)c1 do in these assays?
D2 antagonist: 48.2*; D2 PAM-1: -31.5; D2 ag-1: 2.2; D2 PAM-2: -9.6; D2 ag-2: 24.2

How did Cn1c(CN2CCCC2)nc2cc(NS(=O)(=O)c3ccccc3)ccc21 do in these assays?
D2 antagonist: 67.4*; D2 PAM-1: -24.7; D2 ag-1: -3.4; D2 PAM-2: -29.9; D2 ag-2: -0.6
